Source: PubChem BioAssay (Tox21)
Values joined by “and” are separate entries in the source; they are usually repeats but may differ in a detail not shown here. Equal entries are not always repeated. Results filed as inconclusive are left out. Entries that show only a call come without a potency. Some structures have more than one record in an assay (separate samples or runs), and their calls can disagree. Active and inactive are the calls of the source. Unless noted, the call rests on the fitted dose curve; in most records, active means well fitted curve in the direction sought with a large enough effect in the repeat runs; inconclusive means weak or mixed curves; inactive means no such curve, though single readings can be large; an effect the other way counts as inactive or inconclusive.

Columns and labels:
[1] = A CellTox Green Cytotoxicity Assay to monitor cytotoxicity in HEK293 cells - 32 hour (AID 1224881); further: nearly all actives have a fitted effect of over 40% in size; further: potency means the concentration at half of the fitted maximal effect
Procedure, shortened: (§1)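 Each value comes from one timepoint of a single continuous run in which HEK293 cells with CellTox Green were exposed to compound for up to 40 h at 37 C, dye fluorescence rising with cell death.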

[2] = A CellTox Green Cytotoxicity Assay to monitor cytotoxicity in HepG2 cells - 0 hour (AID 1224882); further: nearly all actives have a fitted effect of over 35% in size
Procedure, shortened: (§2)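 Continuous culture of HepG2 cells with a membrane-impermeant DNA dye; rising fluorescence marks dead cells. Compound exposure lasted up to 40 h at 37 C, with reads every 8 h from 0 h.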

[3] = A CellTox Green Cytotoxicity Assay to monitor cytotoxicity in HepG2 cells - 32 hour (AID 1224883); further: nearly all actives have a fitted effect of over 50% in size
Procedure, shortened: as §2

[4] = A CellTox Green Cytotoxicity Assay to monitor cytotoxicity in HEK293 cells - 8 hour (AID 1224884); further: nearly all actives have a fitted effect of over 35% in size
Procedure, shortened: as §1

[5] = qHTS RealTime-Glo MT Cell Viability Assay in HepG2 cells - 16 hour (AID 1224885); further: nearly all actives have a fitted effect of over 50% in size
Procedure, shortened: (§3)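 HepG2 cells were seeded at 600 cells/well together with NanoLuc luciferase and a cell-permeant prosubstrate, preincubated 5 h at 37 C/5% CO2, then pin-dosed with compounds in DMSO. Nonlytic luminescence from viable cells was read at each time point.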

[6] = qHTS RealTime-Glo MT Cell Viability Assay in HEK293 cells - 24 hour (AID 1224886); further: nearly all actives have a fitted effect of over 50% in size; further: potency means the concentration at half of the fitted maximal effect
Procedure, shortened: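 HEK293 cells were seeded at 600 cells/well together with NanoLuc luciferase and cell-permeant prosubstrate, preincubated 5 h at 37 C/5% CO2, then given compound in DMSO by pintool. Luminescence from viable-cell prosubstrate reduction was read repeatedly over 40 h.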

[7] = qHTS RealTime-Glo MT Cell Viability Assay in HEK293 cells - 8 hour (AID 1224887); further: nearly all actives have a fitted effect of over 50% in size; further: potency means the concentration at half of the fitted maximal effect
Procedure, shortened: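 qHTS format; HEK293 cells with NanoLuc/prosubstrate reagent, 37 C/5% CO2 for 5 h pre-dosing; compounds 23 nL in DMSO; luminescence at each time point reflects viable cells.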

[8] = A CellTox Green Cytotoxicity Assay to monitor cytotoxicity in HEK293 cells - 16 hour (AID 1224888); further: nearly all actives have a fitted effect of over 35% in size
Procedure, shortened: as §1

[9] = qHTS RealTime-Glo MT Cell Viability Assay in HepG2 cells - 0 hour (AID 1224889); further: nearly all actives have a fitted effect of over 50% in size
Procedure, shortened: as §3

[10] = A CellTox Green Cytotoxicity Assay to monitor cytotoxicity in HepG2 cells - 8 hour (AID 1224890); further: nearly all actives have a fitted effect of over 45% in size
Procedure, shortened: as §2

[11] = qHTS assay to identify small molecule antagonists of the estrogen receptor alpha (ER-alpha) signaling pathway using the BG1 cell line in the presence of 0.1 nM 17-beta-estradiol - cell viability counter screen (AID 1259241); further: nearly all actives have a fitted effect of over 40% in size
Procedure, shortened: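 The cell line endogenously expresses full-length ER-alpha and carries four EREs driving luciferase. Cells are cultured 5 days hormone-free, treated 22 hr with compounds and 0.1 nM estradiol, then viability is read by fluorescence.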

[12] = qHTS assay to identify small molecule antagonists of the androgen receptor (AR) signaling pathway using the MDA cell line in the presence of 0.5 nM R1881 - cell viability counter screen (AID 1259242); further: nearly all actives have a fitted effect of over 45% in size
Procedure, shortened: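 Fluorescence from CellTiter-Fluor, which reports protease activity of live cells, was read 30 min after reagent addition to MDA-kb2 cells that had been incubated 16 hr with compound and 0.5 nM R1881.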

[13] = target: Androgen receptor (Homo sapiens) (UniProt P10275); experiment: qHTS assay to identify small molecule antagonists of the androgen receptor (AR) signaling pathway using the MDA cell line in the presence of 0.5 nM R1881 (AID 1259243); further: nearly all actives have a fitted effect of over 50% in size
Procedure, shortened: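 Inhibition of R1881 (0.5 nM final) induced reporter signal was measured in human MDA-kb2 cells; note the MMTV promoter also responds to GR. Exposure lasted 16 hr at 37C.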

[14] = target: Estrogen receptor (Homo sapiens) (UniProt P03372); experiment: qHTS assay to identify small molecule antagonists of the estrogen receptor alpha (ER-alpha) signaling pathway using the BG1 cell line in the presence of 0.1 nM 17-beta-estradiol (AID 1259244); further: nearly all actives have a fitted effect of over 50% in size
Procedure, shortened: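 Quantitative high-throughput screen in VM7Luc4E2 cells: compound plus 0.1 nM E2 (final), 22 h, 37C, 5% CO2; ONE-Glo added, 30 min room temperature, luminescence measured.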

[15] = qHTS assay to identify small molecule HDAC inhibitors - cell viability counter screen (AID 1259365)
Procedure, shortened: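 Viability readout: CellTiter-Glo luminescence. Wild-type HCT-116 cells, 2hr compound treatment following overnight attachment at 37 C.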

[16] = qHTS assay to identify small molecule agonists of the sonic hedgehog signaling (Shh) pathway - cell viability counter screen (AID 1259366); further: nearly all actives have a fitted effect of over 50% in size
Procedure, shortened: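 Viability measured fluorometrically (CellTiter-Fluor, 1hr, 37C) in 3T3 Gli1-Luc reporter cells after 23hr compound exposure within a 24hr incubation at 37C/5% CO2.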

[17] = qHTS assay to identify small molecule antagonists of the sonic hedgehog signaling (Shh) pathway - cell viability counter screen (AID 1259367); further: nearly all actives have a fitted effect of over 55% in size
Procedure, shortened: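 Using CellTiter-Fluor, viability of Gli1-Luc reporter 3T3 cells is read by fluorescence in the wells used for the Shh luciferase assay. Treatment lasts 23 hr with conditioned medium, then reagent 1 hr at 37C.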

[18] = qHTS assay to identify small molecule agonists of the sonic hedgehog signaling (Shh) pathway (AID 1259368; calls by dose curve;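 further: NIH/3T3-derived 3T3Gli1-Luc cells carrying a stable Gli1-driven firefly luciferase reporter; series mostly up to about 92 µM; nearly all actives have a fitted effect of over 15% in size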)
Procedure, shortened: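 Luminescent signal was taken as a measure of Gli1-controlled luciferase expression in stably transfected NIH/3T3-derived cells that had been treated for 24 hr with compounds delivered in DMSO.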

[19] = qHTS assay to identify small molecule HDAC inhibitors (AID 1259364); further: top concentration of the series differs between compounds; nearly all actives have a fitted effect of over 45% in size
Procedure, shortened: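 Endogenous HDAC class I/II activity was measured in wild-type HCT-116 cells by HDAC-Glo luminescence after 2 h compound treatment.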

[20] = qHTS assay to identify small molecule phospholipidosis (PLD) inducers (AID 1259344; active means well fitted curve in the direction sought with a large enough effect; an effect the other way counts as inactive or inconclusive; further: potency means the concentration at half of the fitted maximal effect)
Procedure, shortened: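 Fluorescent phospholipid staining (LipidTOX Red) measured by automated microscopy in fixed HepG2 cells after 24 h treatment; nuclei counterstained with Hoechst 33342; amiodarone as reference inducer.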

Androgen receptor (Homo sapiens), sequence (P10275 whole entry, looked up): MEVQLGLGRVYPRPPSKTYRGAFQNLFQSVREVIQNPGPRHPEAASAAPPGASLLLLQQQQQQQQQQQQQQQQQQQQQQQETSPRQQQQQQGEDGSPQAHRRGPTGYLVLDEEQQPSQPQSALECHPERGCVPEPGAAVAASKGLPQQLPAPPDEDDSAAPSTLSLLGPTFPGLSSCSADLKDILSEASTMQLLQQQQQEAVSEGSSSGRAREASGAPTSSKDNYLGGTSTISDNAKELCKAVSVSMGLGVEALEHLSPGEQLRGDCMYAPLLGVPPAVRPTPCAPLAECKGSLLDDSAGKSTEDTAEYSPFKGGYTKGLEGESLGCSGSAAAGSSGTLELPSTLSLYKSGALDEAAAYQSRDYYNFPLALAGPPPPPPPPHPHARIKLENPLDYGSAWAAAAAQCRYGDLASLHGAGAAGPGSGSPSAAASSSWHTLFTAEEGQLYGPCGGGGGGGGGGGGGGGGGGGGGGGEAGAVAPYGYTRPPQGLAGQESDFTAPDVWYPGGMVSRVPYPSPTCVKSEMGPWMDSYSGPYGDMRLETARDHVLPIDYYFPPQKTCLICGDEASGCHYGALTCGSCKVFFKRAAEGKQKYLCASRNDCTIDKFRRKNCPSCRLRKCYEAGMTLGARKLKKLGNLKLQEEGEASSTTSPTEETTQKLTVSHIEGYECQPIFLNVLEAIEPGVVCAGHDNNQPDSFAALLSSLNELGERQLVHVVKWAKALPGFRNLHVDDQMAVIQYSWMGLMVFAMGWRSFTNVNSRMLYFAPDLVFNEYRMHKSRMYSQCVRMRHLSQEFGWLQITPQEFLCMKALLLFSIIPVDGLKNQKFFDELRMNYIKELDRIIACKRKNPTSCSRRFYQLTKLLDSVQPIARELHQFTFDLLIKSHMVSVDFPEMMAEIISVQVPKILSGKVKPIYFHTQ
Estrogen receptor (Homo sapiens), sequence (P03372 whole entry, looked up): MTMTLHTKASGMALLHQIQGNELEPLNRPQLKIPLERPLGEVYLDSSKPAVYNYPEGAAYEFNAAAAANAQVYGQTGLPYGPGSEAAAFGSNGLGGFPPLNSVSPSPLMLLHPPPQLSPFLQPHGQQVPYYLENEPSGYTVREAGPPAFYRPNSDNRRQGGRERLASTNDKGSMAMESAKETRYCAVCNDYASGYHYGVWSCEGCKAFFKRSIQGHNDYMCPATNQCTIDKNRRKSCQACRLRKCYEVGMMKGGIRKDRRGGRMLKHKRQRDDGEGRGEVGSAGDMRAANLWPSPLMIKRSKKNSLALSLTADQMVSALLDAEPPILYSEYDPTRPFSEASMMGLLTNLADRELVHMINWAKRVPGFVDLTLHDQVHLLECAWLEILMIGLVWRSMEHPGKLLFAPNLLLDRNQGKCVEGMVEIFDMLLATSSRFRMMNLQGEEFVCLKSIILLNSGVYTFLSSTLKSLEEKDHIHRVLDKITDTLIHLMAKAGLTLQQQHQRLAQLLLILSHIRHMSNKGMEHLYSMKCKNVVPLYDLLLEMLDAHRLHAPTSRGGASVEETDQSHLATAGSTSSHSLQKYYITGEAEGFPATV

| Structure (SMILES) | Potency [1] | Potency [2] | Potency [3] | Potency [4] | Potency [5] | Potency [6] | Potency [7] | Potency [8] | Potency [9] | Potency [10] | Potency [11] | Potency [12] | Potency [13] | Potency [14] | Potency [15] | Potency [16] | Potency [17] | Potency [18] | Potency [19] | Potency [20] |
| --- | --- | --- | --- | --- | --- | --- | --- | --- | --- | --- | --- | --- | --- | --- | --- | --- | --- | --- | --- | --- |
| CC(C)CBr | inactive | inactive | inactive | inactive | inactive | inactive | inactive | inactive | inactive | inactive | inactive | inactive | inactive | inactive | inactive | inactive | inactive | inactive |  |  |
| Clc1ccc(C(c2ccccc2Cl)C(Cl)(Cl)Cl)cc1 (configuration not stated) | 55.3 µM (active) and inactive | inactive | inactive | inactive | inactive | 49.3 µM (active) and inactive | 49.3 µM (active) and inactive | inactive | inactive | inactive | inactive | inactive |  | inactive | inactive |  | inactive |  | inactive |  |
| C[C@H]1O[C@@H](O[C@H]2[C@@H](O)C[C@H](O[C@H]3[C@@H](O)C[C@H](O[C@H]4CC[C@@]5(C)[C@H](CC[C@@H]6[C@@H]5CC[C@]5(C)[C@@H](C7=CC(=O)OC7)CC[C@]65O)C4)O[C@@H]3C)O[C@@H]2C)C[C@H](O)[C@@H]1O | inactive | inactive | inactive | inactive | inactive | 34.9 nM (active) and 84.9 nM (active) | inactive | inactive | inactive | inactive | inactive | inactive | inactive | inactive | inactive | inactive | inactive | inactive | inactive | 2 µM (active) |
| C=CC(=O)N(C)C | inactive | inactive | inactive | inactive | inactive | inactive | inactive | inactive | inactive | inactive | inactive | inactive |  | inactive | inactive | inactive | inactive | inactive | inactive |  |
| COC[C@H](C)N(C(=O)CCl)c1c(C)csc1C | inactive | inactive | inactive | inactive | inactive | inactive | inactive | inactive | inactive | inactive | inactive | inactive |  | inactive | inactive | inactive | inactive | inactive | inactive |  |
| CCCCCCCCCCCCBr | inactive | inactive | inactive | inactive | inactive | inactive | inactive | inactive | inactive | inactive | inactive | inactive |  | inactive | inactive | inactive | inactive | inactive | inactive |  |
| C1CCC2CCCCC2C1 (configuration not stated) | inactive | inactive | inactive | inactive | inactive | inactive | inactive | inactive | inactive | inactive | inactive | inactive |  | inactive | inactive | inactive | inactive | inactive | inactive |  |
| N#C/C=C/c1ccccc1 | inactive | inactive | inactive | inactive | inactive | inactive | inactive | inactive | inactive | inactive | inactive | inactive | inactive | inactive | inactive | inactive | inactive | inactive | inactive |  |
| ClCCN1CCOCC1 | inactive | inactive | inactive | inactive | inactive | inactive | inactive | inactive | inactive | inactive | inactive | inactive |  | inactive | inactive | inactive | inactive |  | inactive |  |
| Cc1ccc(C(=O)Cl)cc1 | inactive | inactive | inactive | inactive | inactive | inactive | inactive | inactive | inactive | inactive | inactive | inactive | inactive | inactive | inactive | inactive | inactive | inactive |  |  |
| CCCCCCCCCCCCCN1CC(C)OC(C)C1 (configuration not stated) | inactive | inactive | inactive | inactive | inactive | inactive | inactive | inactive | inactive | inactive | inactive | inactive |  | inactive | inactive | inactive | inactive | inactive | inactive |  |
| Cn1[nH]nnc1=S | inactive | inactive | inactive | inactive | inactive | inactive | inactive | inactive | inactive | inactive | inactive | inactive |  | inactive | inactive | inactive | inactive | inactive |  |  |
| CC(C)[C@H](C(=O)OC(C#N)c1cccc(Oc2ccccc2)c1)c1ccc(OC(F)F)cc1 (some centres not stated) | inactive | inactive | inactive | inactive | inactive | inactive | inactive | inactive | inactive | inactive | inactive | inactive |  |  | inactive | inactive | inactive | inactive | inactive |  |
